# Data: the antibiotic and cytotoxicity screens of Wong et al. (2023)
# About 3,300 (8.5%) of roughly 39,000 compounds were called active. The sample holds actives, similar compounds and a random draw of the others, so the mix is not that of the screen.
# Test system: HepG2
# Assay: cytotoxicity call (relative viability < 0.9)
# Settings: 10 µM
row,SMILES,cytotoxicity call
1,O=C(N[C@@H]1CC[C@H](CCn2cc(C3(O)CCCC3)nn2)O[C@H]1CO)C1CCOCC1,inactive
2,Cc1noc(C)c1NC(=O)N[C@@H]1CC[C@@H](CC(=O)NCCCN(C)C)O[C@@H]1CO,inactive
3,Cn1cnc(S(=O)(=O)N2CC[C@@H](O)[C@@H]2Cc2cnn(C)c2)c1,inactive
4,Cc1noc(C)c1S(=O)(=O)Nc1ccc2c(c1)C(=O)N([C@@H](C)CO)C[C@H](C)[C@@H](CN(C)C(=O)NC(C)C)O2,inactive
5,CCS(=O)(=O)N1C[C@]2(CCN(CC2)S(=O)(=O)c2cn(cn2)C)c2c(n(c3cc(ccc23)OC)C)[C@H]1CO,inactive
6,C[C@H](CO)N1C[C@H](C)[C@@H](CN(C)C(=O)Nc2ccccc2)Oc2ccc(NC(=O)CCCCCC(=O)Nc3ccccc3N)cc2CC1=O,inactive
7,Cc1[nH]c(=O)[nH]c(=O)c1S(=O)(=O)N1CCC(C(=O)NCCC(C)C)CC1,inactive
8,COc1ccc(CN(C)C[C@H]2OCCCC[C@@H](C)Oc3ccc(NC(=O)NC4CCCCC4)cc3C(=O)N([C@@H](C)CO)C[C@@H]2C)cc1,inactive
9,C[C@@H]1CCCCO[C@@H](CN(C)C(=O)C2CCCCC2)[C@H](C)CN([C@@H](C)CO)C(=O)c2cc(NC(=O)NC3CCCCC3)ccc2O1,inactive
10,C[C@H](CO)N1C[C@H](C)[C@H](CN(C)Cc2ccccc2)OCCCC[C@H](C)Oc2ccc(NS(=O)(=O)c3ccccc3)cc2C1=O,inactive
11,Cc1ccc(S(=O)(=O)N(C)C[C@H]2OCCCC[C@@H](C)Oc3ccc(NC(=O)Nc4ccc(F)cc4)cc3C(=O)N([C@@H](C)CO)C[C@H]2C)cc1,active
12,CC(C)N1C[C@H](C)[C@@H](CN(C)Cc2ccc(Oc3ccccc3)cc2)Oc2c(cccc2-c2nnc(-c3ccncc3)o2)C1=O,inactive
13,CN(C)CC(=O)N1CC(=O)N2[C@H](CO)[C@@H](c3ccc(C#Cc4cccnc4)cc3)[C@H]2C1,inactive
14,C[C@H](CO)N1C[C@H](C)[C@H](CN(C)Cc2ccc3c(c2)OCO3)OCCCC[C@H](C)Oc2ccc(NC(=O)Nc3ccccc3)cc2C1=O,active
15,C[C@@H]1CN([C@H](C)CO)C(=O)c2cc(NS(=O)(=O)c3ccc(F)cc3)ccc2O[C@@H]1CN(C)S(=O)(=O)c1cccs1,inactive
16,C[C@@H]1CN([C@@H](C)CO)C(=O)Cc2cc(NC(=O)Nc3ccc4c(c3)OCO4)ccc2O[C@H]1CN(C)Cc1ccc(Oc2ccccc2)cc1,inactive
17,NC1(Cc2ccc(Cl)cc2)CCN(c2ncnc3[nH]ccc23)CC1,active
18,C[C@@H]1CCCCO[C@@H](CN(C)C(=O)NC2CCCCC2)[C@H](C)CN([C@H](C)CO)C(=O)c2cc(NC(=O)NC3CCCCC3)ccc2O1,inactive
19,COc1cccc(S(=O)(=O)N(C)C[C@@H]2Oc3ncc(C#CCC(C)C)cc3C(=O)N([C@H](C)CO)C[C@H]2C)c1,inactive
20,C[C@H](CO)N1C[C@H](C)[C@@H](CN(C)Cc2ccc(Cl)c(Cl)c2)OCCCC[C@H](C)Oc2ccc(NS(=O)(=O)c3ccc(Cl)cc3)cc2C1=O,inactive
21,C[C@@H]1CCCCO[C@@H](CN(C)S(=O)(=O)c2cccs2)[C@H](C)CN([C@@H](C)CO)C(=O)c2cc(NC(=O)Nc3cccc4ccccc34)ccc2O1,inactive

row,SMILES,cytotoxicity call
1,O=C(C[C@H]1C[C@@H]2c3cc(NC(=O)NC4CCCC4)ccc3O[C@@H]2[C@H](CO)O1)NCc1ccc(-c2ccccc2)cc1,active
2,CCc1c(O)cc(O)c(C(=O)c2ccc(OCCN3CCOCC3)c(OC)c2)c1CC(=O)N(CCOC)CCOC,active
3,C[C@H]1CN([C@@H](C)CO)C(=O)c2cc(NS(C)(=O)=O)ccc2O[C@@H]1CN(C)Cc1ccc(C(F)(F)F)cc1,inactive
4,C[C@@H]1CN([C@@H](C)CO)C(=O)c2cc(NC(=O)Nc3ccccc3)ccc2O[C@@H](C)CCCCO[C@H]1CN(C)Cc1ccncc1,inactive
5,C[C@H]1CCCCO[C@@H](CN(C)S(=O)(=O)c2ccccc2)[C@@H](C)CN([C@@H](C)CO)C(=O)c2cc(NC(=O)Nc3ccc(C(F)(F)F)cc3)ccc2O1,active
6,C[C@@H]1CN([C@H](C)CO)C(=O)Cc2cc(NC(=O)Cc3cn(C)c4ccccc34)ccc2O[C@H]1CN(C)Cc1ccc(Oc2ccccc2)cc1,inactive
7,C[C@H]1CN([C@@H](C)CO)C(=O)c2c(c3ccccc3n2C)-c2ccccc2CO[C@@H]1CN(C)Cc1ccc(-c2ccccc2)cc1,inactive
8,C[C@@H]1CCCCO[C@@H](CN(C)Cc2ccc(Cl)c(Cl)c2)[C@H](C)CN([C@@H](C)CO)C(=O)c2cc(NS(=O)(=O)c3cccs3)ccc2O1,inactive
9,CC(CCC(=O)O)C1CCC2C3CCC4CCCCC4(C)C3CCC12C (configuration not stated),inactive
10,C[C@@H]1CN([C@@H](C)CO)C(=O)c2c(c3ccccc3n2C)-c2ccccc2CO[C@@H]1CN(C)C(=O)CCC(F)(F)F,inactive
11,CO[C@@H]1CN(C)C(=O)c2ccc(NS(=O)(=O)c3cn(C)cn3)cc2OC[C@@H](C)N(Cc2cccc(F)c2)C[C@@H]1C,inactive
12,Cc1ccc(S(=O)(=O)N(C)C[C@@H]2Oc3c(NC(=O)Nc4ccc(C(F)(F)F)cc4)cccc3C(=O)N([C@H](C)CO)C[C@H]2C)cc1,inactive
13,C[C@H](CO)N1C[C@H](C)[C@@H](CN(C)Cc2ccc(Cl)c(Cl)c2)OCCCC[C@H](C)Oc2ccc(NC(=O)NC3CCCCC3)cc2C1=O,active
14,O=C(C[C@H]1CC[C@@H]2[C@H](COC[C@H](O)CN2C(=O)c2cccnc2)O1)NCC1CC1,inactive
15,C[C@@H]1CN([C@H](C)CO)C(=O)c2ccccc2-c2ccccc2CO[C@@H]1CN(C)S(=O)(=O)c1ccc(C(F)(F)F)cc1,inactive
16,CCOC(=O)N1CCC(O)CC1,inactive
17,O=c1ccn(C2OC(CO)C(O)C2O)c(=O)[nH]1 (configuration not stated),inactive
18,Cc1ccc(S(=O)(=O)N(C)C[C@H]2Oc3cc(Br)ccc3S(=O)(=O)N([C@@H](C)CO)C[C@H]2C)cc1,inactive
19,CCN1CCN(Cc2ccc(C(=O)Nc3ccc(C)c(Oc4ccc5c(c4)CC(=O)N5)c3)cc2C(F)(F)F)CC1,active
20,CN(C)C(=O)c1ccc(-c2cccc(-c3nc(C(=O)NC4CCC4)cc4c3[C@@H](CCO)N([S@](=O)C(C)(C)C)C4)c2)cc1,inactive
